# A selection: hits, their analogues and other compounds. The true share with any hit is near 7.4%.
# Rab9 prom act: activates the Rab9 promoter; Huh7 Rab9 promoter-luciferase reporter, luminescence, 24 h; Potency, µM (series often up to 9.22 µM), inactives show top-dose activation, negative = inhibition, actives largely listed as activators; 2.8% of 320,000 active; AID 485297; also: % of control where 0% means no effect; nearly all actives have a fitted effect of over 60% in size
#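 Cell-based reporter: Huh7 stable for Rab9 promoter-driven luciferase, plated in reduced-serum medium with 10% FBS at 1500 cells/well, compound-treated 24 h at 37 °C, luminescence read after 10 min reagent.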
# p53 reactivation: mutant p53 re-activation in reporter cells; H1299 p53-A138V BP100-luciferase reporter, luminescence, 24 h; Potency, µM (highest dose often 92.2 µM), for the others: at the top dose activity change, positive = activation, usual class: activators; 0.063% of 320,000 active; AID 504706; also: % of control where 0% means no effect; nearly all actives have a fitted effect of over 45% in size
#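 H1299 (p53-null), stable ts p53-A138V + BP100-Luc; 1000 cells/well, Opti-MEM/10% FBS; cpd 4 pt, 1:5; 24 h, 37 deg C, 5% CO2; detection reagent 10 min RT; luminescence.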
# SMN2 splice enh: SMN2 splice variant enhancement | HEK293 SMN2-luciferase splicing reporter, luminescence, 30-36 h | Potency, µM (titrated, usually from 46.1 µM), inactives show at the highest dose activity change, positive = activation, actives largely listed as activators | 2.8% of 210,000 active | AID 1458; also: % of control where 0% means no effect; nearly all actives have a fitted effect of over 55% in size
#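 HEK293 cells carry an SMN2 […]–luciferase reporter in which exon 7 inclusion puts luciferase in frame. Cells were plated 10-12 h before compound addition, then incubated 30-36 h at 37C. ONE-Glo luminescence was read; sodium butyrate at 4.5 mM final served as control.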
# FLuc modulator: inhibits or activates purified firefly luciferase, miR-21 counter-screen; purified FLuc, Km substrates, luminescence inhibition; Potency, µM (titrated, usually from 57.5 µM), for inactives: at the highest dose activity change, negative = inhibition, actives largely listed as inhibitors; 6.9% of 360,000 active;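 also: plate controls were vehicle for no effect and reference inhibitor for full effect; nearly all actives have a fitted effect of over 55% in size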
# Target sequence (P08659 whole entry, looked up): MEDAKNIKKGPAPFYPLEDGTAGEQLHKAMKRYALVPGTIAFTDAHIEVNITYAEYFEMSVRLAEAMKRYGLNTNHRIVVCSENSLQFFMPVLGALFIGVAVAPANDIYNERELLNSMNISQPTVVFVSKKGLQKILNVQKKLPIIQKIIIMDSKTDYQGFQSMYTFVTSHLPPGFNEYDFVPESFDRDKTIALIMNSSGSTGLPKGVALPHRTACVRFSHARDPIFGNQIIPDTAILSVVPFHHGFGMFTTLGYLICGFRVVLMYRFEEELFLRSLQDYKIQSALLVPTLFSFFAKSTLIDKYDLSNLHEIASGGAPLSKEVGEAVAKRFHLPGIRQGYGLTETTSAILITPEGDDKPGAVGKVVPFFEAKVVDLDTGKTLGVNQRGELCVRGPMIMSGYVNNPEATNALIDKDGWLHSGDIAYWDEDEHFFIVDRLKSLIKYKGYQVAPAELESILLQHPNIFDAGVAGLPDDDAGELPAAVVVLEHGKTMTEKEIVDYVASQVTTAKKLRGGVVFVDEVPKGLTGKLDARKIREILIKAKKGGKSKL
#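 Purified P. pyralis luciferase, 10 nM final, with Km-level 10 uM D-luciferin and 10 uM ATP in 50 mM Tris acetate pH 7.5, 10 mM Mg acetate, 0.01% Tween-20, 0.05% BSA; 6-point qHTS titration about 60 µM downward; luminescence read.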
# ELG1 genotoxic: inducers of genotoxicity in HEK293T ELG1-luciferase cells. HEK293T ELG1-luciferase reporter, luminescence, 16 h. AID 504466. Potency, µM (series often up to 46 µM), inactives show at the highest dose activity change, positive = activation, hits mostly activators. 1.3% of 330,000 active; also: % of control where 0% means no effect; nearly all actives have a fitted effect of over 60% in size
#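 16 hr compound incubation (37 °C, 5% CO2) of HEK293T cells carrying luciferase-tagged ELG1; luciferase then measured by ONE-Glo luminescence after 30 min at RT.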
# NPC1 prom act: NPC1 promoter activation. Huh7 NPC1 promoter luciferase reporter, 24 h. Potency, µM (series often up to 9.22 µM), for the others: top-dose activation, actives largely listed as activators. AID 485313. 2.4% of 320,000 active; also: % of control where 0% means no effect; nearly all actives have a fitted effect of over 60% in size
#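 Quantitative HTS used a cell-based reporter: Huh7 cells stably bearing the NPC1 promoter upstream of luciferase were treated with compounds for 24 h, and promoter activation was read as luminescence.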
# Numbers without * were called inactive; u = inconclusive; x = no result shown; [ ] = remark or other dose. Calls follow the shape of the dose curve; as a rule, active = well fitted curve in the direction sought with a large enough effect; inconclusive = small, poorly fitted or top-dose-only effect, or another doubt; inactive = no such curve, though single readings can be large; an effect the other way counts as inactive or inconclusive. Potency is read from the fitted curve at half-maximal effect.
SMILES,Rab9 prom act,p53 reactivation,SMN2 splice enh,FLuc modulator,ELG1 genotoxic,NPC1 prom act
Cc1ccnc(NC(=O)Nc2ccc(Br)cc2Cl)c1,0.631µM*,6.2%,2.24µM*,0.477µM*,u,1µM*
Cc1c(Cl)cccc1NC(=O)c1cc(-c2ccccc2O)n[nH]1,u,29.9%,-0.2%,21.3µM*,u,u
CCN(C(=O)CCN1C(=O)/C(=C/c2ccccc2)SC1=S)C1CCS(=O)(=O)C1 (stereo not given),-21.8%,u,x,23.9µM*,-7.8%,-18.4%
O=c1c(C=NCCN2CCNCC2)c(-c2ccccc2)[nH]n1-c1ccc([N+](=O)[O-])cc1,u,9.2%,x,u,12.5%,u
Cc1cc(NC(=O)c2ccco2)ncc1NC(=O)Cc1ccccc1,3.16µM*,u,8.1%,16.9µM*,17.3%,u
O=C(Oc1ccc(C(=S)N2CCCCC2)cc1)c1ccccc1F,-1.2%,-4.3%,-2.7%,u,-1.8%,1.3%
O=c1[nH]c2ccccc2nc1CCc1ccccc1,3.16µM*,16.6%,u,-8.6%,u,u
COc1cccc(N=Nc2c(N)[nH]n3c(=O)cc(-c4ccccc4)nc23)c1,2.9%,3.5%,-86.2%,10.7µM*,-7.7%,-1.4%
Cn1cnnc1SCc1ccc(C(=O)N/N=C/c2cccs2)cc1,-22.9%,3.8%,u,16.9µM*,11.0%,2.3%
COC(=O)N1CCC2(CC1)CCN(c1cccc(-c3ccccc3)c1)CC2,x,x,-25.7%,x,x,x
O=C1NN(c2ccccc2)C(=O)/C1=C\c1ccccc1OCC(=O)N1CCOCC1,9.1%,-0.1%,15.0%,u,-0.9%,-4.1%
CC(NC(=O)CSc1nnc(-c2cccnc2)n1N)c1ccccc1 (stereo not given),1.7%,-6.5%,10.3%,-3.0%,0.0%,1.6%
O=C1CN(C(=O)COC(=O)c2ccc(Cl)c(S(=O)(=O)N3CCCCC3)c2)c2ccccc2N1,x,-3.8%,x,x,5.8%,x
O=C(NC1CCS(=O)(=O)C1)c1ccc2c(c1)OCO2 (stereo not given),1.9%,-3.3%,x,-2.0%,1.7%,3.0%
CCN1CCN(Cc2c(O)ccc3oc(C)c(C(=O)Nc4cccc(Cl)c4C)c23)CC1,x,x,5.3%,-4.5%,x,x
Cc1ccc(C(=O)N/N=C\c2cccs2)cn1,18.1%,11.5%,2.6%,23.9µM*,-4.3%,20.9%
COC(CNC(=O)c1coc2nc3ccccc3nc12)OC,-0.3%,24.4%,x,10.7µM*,0.7%,1.7%
c1ccc2oc(NC3=NCN(C4CCCCC4)CN3)nc2c1,u,16.8%,x,u,u,2.51µM*
O=C(NCCc1ccc(Cl)cc1)C1CCN(S(=O)(=O)c2ccc3[nH]ccc3c2)CC1,x,x,x,-0.8%,x,x
Cc1ccc(C2=N/C(=C\c3cccc(F)c3)C(=O)O2)cc1,1.3%,25.7%,x,3.01µM*,-0.1%,2.4%
COc1ccc(CN(C)C(=O)c2ccc3c(=O)n4c(nc3c2)CCC4)cc1,1.78µM*,u,x,8.49µM*,u,2.24µM*
O=C(NCCCNc1ccc(C(F)(F)F)cc1[N+](=O)[O-])c1cc(F)c(F)cc1Cl,-7.7%,1.7%,-29.4%,-7.5%,-4.4%,-2.7%
Cn1c(-c2ccc(F)cc2)cnc1SCC(=O)N1CCCCC1,0.501µM*,1.4%,8.91µM*,2.69µM*,2.59µM*,0.562µM*
O=C(N/N=C/c1ccc[nH]1)c1ccc(Cl)cc1,-2.5%,u,8.3%,10.7µM*,18.6%,-23.7%
Cc1ccc(C2=N/C(=C\N(C)C)C(=O)O2)cc1,u,13.8%,15.8%,15.1µM*,14.6µM*,u
SMILES,Rab9 prom act,p53 reactivation,SMN2 splice enh,FLuc modulator,ELG1 genotoxic,NPC1 prom act
CCOC(=O)Cc1csc(NC(=O)c2cc(OC)cc(OC)c2)n1,-4.4%,-6.9%,-1.5%,u,-6.3%,0.6%
COC(=O)CNC(=O)C1(C)C=CC2(CCCCC2)N1C(C)=O (stereo not given),x,x,5.1%,x,x,x
COc1ccccc1/C=C/C=N/n1c(-c2ccccn2)n[nH]c1=S,u,25.4%,x,16.9µM*,u,18.2%
COc1ccccc1CNC(=O)C(=O)c1cn(CC(=O)N2CCCC2)c2ccccc12,6.5%,-8.9%,x,u,2.6%,16.7%
Brc1cc2c(cc1COc1ccc(-c3nn[nH]n3)cc1)OCO2,17.7%,27.8%,14.8%,u,14.0%,5.6%
O=C(N/N=C\c1ccc(Oc2ccccc2)cc1)c1csnn1,2.24µM*,u,15.8µM*,2.69µM*,u,3.55µM*
Cc1ccc(NC(=O)CSc2nc3c(sc4ccccc43)c(=O)n2CCCC(=O)NC2CCCC2)cc1C,x,x,-3.3%,-0.9%,x,x
CCC1CCCCN1C(=O)CSc1nc2c([nH]c3ccccc32)c(=O)n1-c1ccc(OC)cc1 (stereo not given),x,x,x,-2.5%,x,x
Fc1ccc(-n2nnc(-c3cccnc3)n2)cc1,3.16µM*,9.8%,x,15.1µM*,u,u
CN(CC(=O)Nc1ccc(F)cc1)C(=O)COC(=O)/C=C/c1ccccc1[N+](=O)[O-],-1.8%,6.4%,x,2.3%,-3.0%,-0.3%
O=c1oc2ccccc2cc1-c1ccc(O)cc1,3.55µM*,u,u,12µM*,u,u
COc1ccc([C@]23Cc4ccccc4C(O2)c2c(c4ccc(OC)cc4oc2=O)O3)cc1,2.4%[1.84 µM],x,x,3.09µM*,x,18.6%[1.84 µM]
CC(C)(C)c1ccc(/C=C2/SC(N3CCCC3)=NC2=O)cc1,11.1%,-0.6%,x,12µM*,2.8%,-2.7%
N#Cc1ccccc1Sc1ccccc1N,1.2%,-0.8%,1.9%,-17.3%,1.3%,-2.3%
O=C1c2ccccc2S(=O)(=O)N1CC1CC(c2ccc(Cl)cc2)=NO1 (stereo not given),2.24µM*,u,15.8µM*,2.39µM*,16.4µM*,3.55µM*
Cc1ccc(S(=O)(=O)N(C)CC(=O)N2CCCCCCC2)cc1,-0.3%,1.6%,x,1.0%,2.2%,-1.9%
CC(=O)Nc1ccc(C(=O)Nc2ccc3c(c2)OCO3)cc1,24.5%,13.9%,3.1%,u,13.2%,15.9%
Cc1ccc(NC(=O)c2ccc3ccccc3n2)cc1S(=O)(=O)N(C)C,2.82µM*,4.1%,22.4µM*,4.26µM*,u,u
Cc1ccc(NC(=O)CSc2nnc(NC(=O)c3ccc(S(=O)(=O)N4CCOCC4)cc3)s2)cc1,19.0%,u,u,2.69µM*,12.3%,3.5%
Cc1cccc(C(=O)Nc2nc(C)c(C(=O)Nc3ccc4c(c3)CCC4)s2)c1,-3.2%,-7.6%,u,6.75µM*,9.0%,0.1%
Cc1c(C#N)c(O)n(C)c(=O)c1N=Nc1ccc(S(N)(=O)=O)cc1,20.3%,-7.2%,-30.7%,u,12.0%,16.7%
Cn1cccc1C(=O)C(=O)Nc1cccc(Cl)c1Cl,21.6%,4.8%,25.1µM*,2.39µM*,u,4.8%
O=C(/C=C/c1ccco1)Nc1cc(Cl)ccc1C(=O)O,-3.7%,22.7%,2.8%,19µM*,0.9%,2.7%

# Assay outcomes as filed in PubChem BioAssay.
